Assay results from PubChem BioAssay (EPA / NIEHS).
“And” between values parts separate entries of the source, which are not always exact repeats. Equal values may be shown once. Records with an inconclusive call do not appear. The source made the active and inactive calls. Rule for the calls: active = hit-call score of the fitted dose curve at least 0.9, where 1 is the maximum; inconclusive = response in the unintended direction; inactive = score below 0.9.

What was measured:
[1] = target: D(1A) dopamine receptor (Homo sapiens) (UniProt P21728); test: NVS_GPCR_hDRD1: NovaScreen (NVS) G Protein-Coupled Receptor Assay for human Dopamine Receptor D1 (DRD1) (AID 2283269)
Sequence of D(1A) dopamine receptor (Homo sapiens) (P21728 whole entry, looked up): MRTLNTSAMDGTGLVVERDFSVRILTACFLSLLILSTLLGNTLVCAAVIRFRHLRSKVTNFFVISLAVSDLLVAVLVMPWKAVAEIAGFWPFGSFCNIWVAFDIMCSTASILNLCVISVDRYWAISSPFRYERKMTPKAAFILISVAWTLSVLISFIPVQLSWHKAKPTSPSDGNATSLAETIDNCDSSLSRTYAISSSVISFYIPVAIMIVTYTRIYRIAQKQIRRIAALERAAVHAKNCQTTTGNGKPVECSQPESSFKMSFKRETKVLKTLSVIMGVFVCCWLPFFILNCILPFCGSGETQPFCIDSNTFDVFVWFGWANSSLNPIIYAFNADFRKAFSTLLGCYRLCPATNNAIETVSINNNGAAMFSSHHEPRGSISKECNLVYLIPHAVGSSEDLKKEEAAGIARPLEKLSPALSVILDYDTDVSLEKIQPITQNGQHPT
In short: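 Cell-free competition with radioligand, filter-trapped and scintillation-counted 1 h post-dose, using HEK293-derived human D1 preparation. Duplicate single-point testing at 25 uM first, then concentration series for actives; DMSO served as baseline, loss-of-signal scored.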

[2] = target: Muscarinic acetylcholine receptor M1 (Homo sapiens) (UniProt P11229); test: NVS_GPCR_hM1: NovaScreen (NVS) G Protein-Coupled Receptor Assay for human Muscarinic, M1 Receptor (AID 2283270)
Sequence of Muscarinic acetylcholine receptor M1 (Homo sapiens) (P11229 whole entry, looked up): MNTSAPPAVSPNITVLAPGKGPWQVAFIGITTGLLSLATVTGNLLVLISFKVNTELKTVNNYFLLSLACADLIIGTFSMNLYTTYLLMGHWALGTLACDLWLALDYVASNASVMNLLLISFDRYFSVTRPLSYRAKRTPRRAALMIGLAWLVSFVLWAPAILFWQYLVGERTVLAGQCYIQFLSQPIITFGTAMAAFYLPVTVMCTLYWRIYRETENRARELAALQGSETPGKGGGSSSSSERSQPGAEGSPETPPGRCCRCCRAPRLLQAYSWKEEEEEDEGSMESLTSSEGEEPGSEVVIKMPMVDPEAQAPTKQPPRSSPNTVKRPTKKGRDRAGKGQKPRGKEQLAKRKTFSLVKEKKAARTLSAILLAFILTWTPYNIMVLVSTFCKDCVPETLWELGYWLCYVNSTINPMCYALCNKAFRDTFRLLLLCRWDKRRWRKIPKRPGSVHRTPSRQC
In short: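 Cell-free radioligand displacement using membrane protein extracted from CHO cells, read by filter-based scintillation counting 1 h after dosing. Loss of bound signal fitted versus DMSO; primary screen single concentration 25 uM in duplicate, actives followed by concentration series.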

[3] = target: human Leukotriene B4 Receptor 1 (LTB4-BLT1), LTB4R (gene 1241) (UniProt Q15722); test: NVS_GPCR_hLTB4_BLT1: NovaScreen (NVS) G Protein-Coupled Receptor Assay for human Leukotriene B4 Receptor 1 (LTB4-BLT1) (AID 2283271)
Sequence of human Leukotriene B4 Receptor 1 (LTB4-BLT1), LTB4R (gene 1241) (Q15722 whole entry, looked up): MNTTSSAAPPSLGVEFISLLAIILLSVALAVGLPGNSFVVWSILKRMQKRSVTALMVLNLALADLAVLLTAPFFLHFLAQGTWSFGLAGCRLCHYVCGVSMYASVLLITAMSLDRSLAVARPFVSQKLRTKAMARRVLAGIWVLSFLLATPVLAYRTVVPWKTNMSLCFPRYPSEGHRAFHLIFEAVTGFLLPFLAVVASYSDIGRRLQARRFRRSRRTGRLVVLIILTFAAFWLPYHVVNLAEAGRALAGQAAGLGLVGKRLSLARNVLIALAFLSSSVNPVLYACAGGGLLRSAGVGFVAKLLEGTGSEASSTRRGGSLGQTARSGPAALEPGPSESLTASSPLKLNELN
Description: (§1) NVS_GPCR_hLTB4_BLT1 is a biochemical, single-readout assay that uses extracted gene-proteins from Human neutrophils in a cell-free assay. Measurements were taken 1 hour after chemical dosing in a 48-well plate.NVS_GPCR_hLTB4_BLT1 is one of one assay component(s) measured or calculated from the NVS_GPCR_hLTB4_BLT1 assay. It is designed to make measurements of radioligand binding, a form of binding reporter, as detected with scintillation counting signals by Filter-based radiodetection technology.Data from the assay component NVS_GPCR_hLTB4_BLT1 was analyzed into 1 assay endpoint. This assay endpoint, NVS_GPCR_hLTB4_BLT1, was analyzed in the positive analysis fitting direction relative to DMSO as the negative control and baseline of activity. Using a type of binding reporter, loss-of-signal activity can be used to understand changes in the binding as they relate to the gene LTB4R. Furthermore, this assay endpoint can be referred to as a primary readout, because the performed assay has only produced 1 assay endpoint. To generalize the intended target to other relatable targets, this assay endpoint is annotated to the gpcr intended target family, where the subfamily is rhodopsin-like receptor.
(§2) Binding assays used specific radioligands (tritiated, iodinated) with non-radioactive competitive displacement ligands in agonist or antagonist protocols (as indicated) and various reference compounds and inhibitors to titrate specific binding to receptors and transporters. Most enzyme assays (CYPs, kinases, phosphatases, proteases, HDACs) used recombinant protein and specific substrates (fluorescence mostly, some colorimetric and radioactive) and inhibitors, followed by a biochemical separation of substrate and product. All assays for the biochemical HTS were initially run in duplicate at a single concentration (10 uM for CYP450 assays and 25 uM for all others). Assay-chemical combinations meeting a pre-defined threshold (e.g., 30% inhibition and other criteria defined below) were then run in singleton concentration-response format with maximum concentration of 20 uM for CYPs and 50 uM for all others. Each assay was run with positive and negative controls, and concurrent controls on every plate. The follow-up (secondary) screen tested active chemical-pairs in concentration series, as well as a few additional assays not tested in the primary screen, some selected negative inactives, and several cases re-run in the concentration series for confirmatory purposes.

[4] = target: Muscarinic acetylcholine receptor M3 (Homo sapiens) (UniProt P20309); test: NVS_GPCR_hM3: NovaScreen (NVS) G Protein-Coupled Receptor Assay for human Muscarinic, M3 Receptor (AID 2283272)
Sequence of Muscarinic acetylcholine receptor M3 (Homo sapiens) (P20309 whole entry, looked up): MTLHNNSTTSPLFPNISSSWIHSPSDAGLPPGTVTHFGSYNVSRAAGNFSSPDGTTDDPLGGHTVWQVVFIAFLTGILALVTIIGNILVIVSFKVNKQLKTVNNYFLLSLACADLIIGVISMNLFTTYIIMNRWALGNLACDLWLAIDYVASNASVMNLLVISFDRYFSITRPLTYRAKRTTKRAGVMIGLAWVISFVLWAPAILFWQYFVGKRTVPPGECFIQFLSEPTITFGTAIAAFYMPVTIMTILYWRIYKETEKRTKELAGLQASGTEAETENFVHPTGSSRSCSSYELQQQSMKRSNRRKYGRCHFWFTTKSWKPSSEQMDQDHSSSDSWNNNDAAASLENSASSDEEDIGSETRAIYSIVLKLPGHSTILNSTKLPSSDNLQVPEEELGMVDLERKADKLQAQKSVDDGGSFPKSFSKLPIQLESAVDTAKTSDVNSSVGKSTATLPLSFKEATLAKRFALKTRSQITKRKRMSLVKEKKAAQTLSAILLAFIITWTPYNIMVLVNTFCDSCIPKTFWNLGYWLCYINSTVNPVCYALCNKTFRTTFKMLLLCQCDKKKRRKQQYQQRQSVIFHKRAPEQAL
Description: (§3) NVS_GPCR_hM3 is a biochemical, single-readout assay that uses extracted gene-proteins from CHO in a cell-free assay. Measurements were taken 1 hour after chemical dosing in a 96-well plate.NVS_GPCR_hM3 is one of one assay component(s) measured or calculated from the NVS_GPCR_hM3 assay. It is designed to make measurements of radioligand binding, a form of binding reporter, as detected with scintillation counting signals by Filter-based radiodetection technology.Data from the assay component NVS_GPCR_hM3 was analyzed into 1 assay endpoint. This assay endpoint, NVS_GPCR_hM3, was analyzed in the positive analysis fitting direction relative to DMSO as the negative control and baseline of activity. […] Furthermore, this assay endpoint can be referred to as a primary readout, because the performed assay has only produced 1 assay endpoint. […]
(§4) Binding assays used specific radioligands (tritiated, iodinated) with non-radioactive competitive displacement ligands in agonist or antagonist protocols (as indicated) and various reference compounds and inhibitors to titrate specific binding to receptors and transporters. Most enzyme assays (CYPs, kinases, phosphatases, proteases, HDACs) used recombinant protein and specific substrates (fluorescence mostly, some colorimetric and radioactive) and inhibitors, followed by a biochemical separation of substrate and product. […]

[5] = target: Muscarinic acetylcholine receptor M2 (Homo sapiens) (UniProt P08172); test: NVS_GPCR_hM2: NovaScreen (NVS) G Protein-Coupled Receptor Assay for human Muscarinic, M2 Receptor (AID 2283273)
Sequence of Muscarinic acetylcholine receptor M2 (Homo sapiens) (P08172 whole entry, looked up): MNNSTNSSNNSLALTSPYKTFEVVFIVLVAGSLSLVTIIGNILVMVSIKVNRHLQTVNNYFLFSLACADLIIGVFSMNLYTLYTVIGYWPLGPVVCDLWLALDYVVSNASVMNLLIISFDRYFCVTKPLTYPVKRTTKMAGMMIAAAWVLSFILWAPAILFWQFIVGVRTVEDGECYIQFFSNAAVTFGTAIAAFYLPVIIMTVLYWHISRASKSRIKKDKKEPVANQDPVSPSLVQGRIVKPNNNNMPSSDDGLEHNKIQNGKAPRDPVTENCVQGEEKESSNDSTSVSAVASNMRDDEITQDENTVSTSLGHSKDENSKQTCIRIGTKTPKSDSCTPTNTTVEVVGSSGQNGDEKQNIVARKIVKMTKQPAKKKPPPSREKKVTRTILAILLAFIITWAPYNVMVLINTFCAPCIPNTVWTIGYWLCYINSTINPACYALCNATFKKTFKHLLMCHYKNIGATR
In short: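 Radioligand displacement on human M2 receptor membranes from CHO cells, 1 h incubation, filtration with scintillation counting. Primary screen in duplicate at 25 uM; actives retested in concentration series; loss of signal fitted versus DMSO.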

[6] = target: human Muscarinic, M4 Receptor, CHRM4 (gene 1132) (UniProt P08173); test: NVS_GPCR_hM4: NovaScreen (NVS) G Protein-Coupled Receptor Assay for human Muscarinic, M4 Receptor (AID 2283274)
Sequence of human Muscarinic, M4 Receptor, CHRM4 (gene 1132) (P08173 whole entry, looked up): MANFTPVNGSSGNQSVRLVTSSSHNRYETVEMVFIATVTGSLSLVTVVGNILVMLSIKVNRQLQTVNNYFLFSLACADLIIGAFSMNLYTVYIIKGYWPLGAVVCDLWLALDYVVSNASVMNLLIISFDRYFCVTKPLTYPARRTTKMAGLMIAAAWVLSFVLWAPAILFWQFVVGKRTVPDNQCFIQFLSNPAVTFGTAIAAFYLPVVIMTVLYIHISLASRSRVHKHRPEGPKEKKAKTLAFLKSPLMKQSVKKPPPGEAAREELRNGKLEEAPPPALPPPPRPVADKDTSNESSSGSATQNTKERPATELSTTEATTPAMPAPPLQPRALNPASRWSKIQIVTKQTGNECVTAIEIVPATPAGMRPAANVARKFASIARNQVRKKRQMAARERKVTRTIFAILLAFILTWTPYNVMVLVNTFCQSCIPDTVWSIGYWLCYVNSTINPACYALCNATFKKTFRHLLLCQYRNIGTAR
In short: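 Cell-free radioligand displacement using CHO-derived human M4 receptor protein, 1 h after dosing; bound radioactivity by filtration and scintillation counting. Primary screen single 25 uM duplicate, actives followed in concentration series.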

[7] = target: human Neurokinin, NK2 Receptor, TACR2 (gene 6865) (UniProt P21452); test: NVS_GPCR_hNK2: NovaScreen (NVS) G Protein-Coupled Receptor Assay for human Neurokinin, NK2 Receptor (AID 2283278);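 note: actives reduce bound radioligand signal relative to DMSO baseline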
Sequence of human Neurokinin, NK2 Receptor, TACR2 (gene 6865) (P21452 whole entry, looked up): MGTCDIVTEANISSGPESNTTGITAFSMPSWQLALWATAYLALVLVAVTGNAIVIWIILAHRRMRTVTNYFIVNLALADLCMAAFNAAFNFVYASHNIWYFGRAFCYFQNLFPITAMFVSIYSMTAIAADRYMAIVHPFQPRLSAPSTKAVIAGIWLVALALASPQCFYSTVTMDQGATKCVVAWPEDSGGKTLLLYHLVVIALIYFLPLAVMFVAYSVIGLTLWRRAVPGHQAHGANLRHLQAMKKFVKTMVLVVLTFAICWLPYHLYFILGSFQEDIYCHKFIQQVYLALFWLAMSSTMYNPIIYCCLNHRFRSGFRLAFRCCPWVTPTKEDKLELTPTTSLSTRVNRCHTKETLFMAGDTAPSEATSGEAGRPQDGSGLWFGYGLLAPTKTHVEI
In short: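 Cell-free radioligand binding using receptor protein extracted from CHO cells; readings taken 4 hours after chemical dosing by filter-based scintillation counting. Primary screen ran single concentration (25 uM) in duplicate; actives followed up in concentration series, loss-of-signal versus DMSO baseline.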

[8] = target: human Neuropeptide Receptor Y1 (NPY1), NPY1R (gene 4886) (UniProt P25929); test: NVS_GPCR_hNPY1: NovaScreen (NVS) G Protein-Coupled Receptor Assay for human Neuropeptide Receptor Y1 (NPY1) (AID 2283276)
Sequence of human Neuropeptide Receptor Y1 (NPY1), NPY1R (gene 4886) (P25929 whole entry, looked up): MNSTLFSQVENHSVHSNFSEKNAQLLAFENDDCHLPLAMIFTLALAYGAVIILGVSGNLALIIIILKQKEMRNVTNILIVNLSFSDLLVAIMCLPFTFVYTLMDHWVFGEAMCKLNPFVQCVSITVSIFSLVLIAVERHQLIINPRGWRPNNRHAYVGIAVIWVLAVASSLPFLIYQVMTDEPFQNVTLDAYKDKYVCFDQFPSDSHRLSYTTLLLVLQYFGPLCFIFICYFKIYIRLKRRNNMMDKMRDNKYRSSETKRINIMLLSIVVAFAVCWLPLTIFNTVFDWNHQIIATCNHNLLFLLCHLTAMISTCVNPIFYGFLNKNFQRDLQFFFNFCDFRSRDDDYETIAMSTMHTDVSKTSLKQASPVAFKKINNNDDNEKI
In short: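 Cell-free radioligand binding using receptor extracted from SK-N-MC cells, 1 h incubation, filter-based scintillation counting. Primary screen single concentration 25 uM in duplicate; actives followed in concentration series. Loss of bound signal scored versus DMSO.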

[9] = target: human Neurotensin Receptor (NTS), NTSR1 (gene 4923) (UniProt P30989); test: NVS_GPCR_hNTS: NovaScreen (NVS) G Protein-Coupled Receptor Assay for human Neurotensin Receptor (NTS) (AID 2283279)
Sequence of human Neurotensin Receptor (NTS), NTSR1 (gene 4923) (P30989 whole entry, looked up): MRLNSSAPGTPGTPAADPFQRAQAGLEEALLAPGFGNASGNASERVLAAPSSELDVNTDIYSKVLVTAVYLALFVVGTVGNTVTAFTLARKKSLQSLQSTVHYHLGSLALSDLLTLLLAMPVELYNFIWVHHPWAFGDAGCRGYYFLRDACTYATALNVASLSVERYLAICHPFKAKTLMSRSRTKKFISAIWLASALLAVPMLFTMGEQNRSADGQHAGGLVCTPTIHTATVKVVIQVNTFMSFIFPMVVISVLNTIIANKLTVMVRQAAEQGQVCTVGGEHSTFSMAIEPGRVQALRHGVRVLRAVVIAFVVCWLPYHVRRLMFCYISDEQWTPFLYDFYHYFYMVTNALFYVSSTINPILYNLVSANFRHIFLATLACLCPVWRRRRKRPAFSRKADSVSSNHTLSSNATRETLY
Description: as §1, with “NVS_GPCR_hNTS” for “NVS_GPCR_hLTB4_BLT1”, “CHO” for “Human neutrophils”, “96-well plate.NVS_GPCR_hNTS” for “48-well plate.NVS_GPCR_hLTB4_BLT1”, “NVS_GPCR_hNTS,” for “NVS_GPCR_hLTB4_BLT1,”, “NTSR1.” for “LTB4R.”
as §2

[10] = target: Neuropeptide Y receptor type 2 (Homo sapiens) (UniProt P49146); test: NVS_GPCR_hNPY2: NovaScreen (NVS) G Protein-Coupled Receptor Assay for human Neuropeptide Receptor Y2 (NPY2) (AID 2283277)
Sequence of Neuropeptide Y receptor type 2 (Homo sapiens) (P49146 whole entry, looked up): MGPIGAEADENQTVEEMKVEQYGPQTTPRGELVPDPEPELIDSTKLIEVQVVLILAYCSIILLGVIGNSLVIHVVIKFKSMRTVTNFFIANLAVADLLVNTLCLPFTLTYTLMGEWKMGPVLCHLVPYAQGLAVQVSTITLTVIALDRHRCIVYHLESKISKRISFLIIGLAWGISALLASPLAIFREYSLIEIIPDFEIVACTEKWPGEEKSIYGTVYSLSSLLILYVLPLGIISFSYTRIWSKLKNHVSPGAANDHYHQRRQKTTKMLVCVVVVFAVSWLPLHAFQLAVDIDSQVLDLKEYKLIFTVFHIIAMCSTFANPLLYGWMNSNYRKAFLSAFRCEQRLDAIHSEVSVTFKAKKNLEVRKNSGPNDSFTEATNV
Description: as §3, with “NVS_GPCR_hNPY2” for “NVS_GPCR_hM3”, “SK-N-MC” for “CHO”, “plate.NVS_GPCR_hNPY2” for “plate.NVS_GPCR_hM3”, “NVS_GPCR_hNPY2,” for “NVS_GPCR_hM3,”
as §4

Compound: COc1ccc(C(c2ccc(OC)cc2)C(Cl)(Cl)Cl)cc1
- outcome [1]: inactive
- outcome [2]: inactive
- outcome [3]: inactive
- outcome [4]: inactive
- outcome [5]: inactive
- outcome [6]: inactive
- outcome [7]: inactive

Compound: Cc1ccc(-c2c(Cl)nc(C#N)n2S(=O)(=O)N(C)C)cc1
- outcome [7]: inactive

Compound: CNC(=S)S
- outcome [5]: inactive
- outcome [8]: inactive
- outcome [9]: inactive

Compound: CO/C=C(/C(=O)OC)c1ccccc1Oc1cc(Oc2ccccc2C#N)ncn1
- outcome [1]: inactive
- AC50 [3]: 14.6 µM (active)

Compound: COC(=O)C=C(C)OP(=O)(OC)OC
- outcome [6]: inactive

Compound: CC1COC(Cn2cncn2)(c2ccc(Oc3ccc(Cl)cc3)cc2Cl)O1 (stereo unspecified)
- AC50 [1]: 6.97 µM (active)
- outcome [3]: inactive

Compound: CCOC(=O)C(Cl)Cc1cc(-n2nc(C)n(C(F)F)c2=O)c(F)cc1Cl (stereo unspecified)
- outcome [7]: inactive

Compound: COc1nc(C)nc(NC(=O)NS(=O)(=O)c2ccccc2Cl)n1
- outcome [9]: inactive

Compound: CCCCNC(=O)OCC#CI
- AC50 [1]: 15.3 µM (active) and 9.21 µM (active)
- AC50 [8]: 15.9 µM (active) and 14.4 µM (active)

Compound: O=C(Nc1ccccc1)Nc1ccnc(Cl)c1
- AC50 [1]: 14.5 µM (active)

Compound: CS/C(C)=N/OC(=O)N(C)SN(C)C(=O)O/N=C(\C)SC
- AC50 [8]: 25 µM (active)

Compound: C=CCC1=C(C)[C@@H](OC(=O)[C@@H]2[C@@H](C=C(C)C)C2(C)C)CC1=O
- AC50 [1]: 25 µM (active)

Compound: COc1nc(C)nc(NC(=O)NS(=O)(=O)c2ccccc2CCC(F)(F)F)n1
- outcome [10]: inactive

Compound: COP(=S)(OC)Oc1nc(Cl)c(Cl)cc1Cl
- AC50 [1]: 12.6 µM (active)
- outcome [5]: inactive

Compound: C#CCOS(=O)OC1CCCCC1Oc1ccc(C(C)(C)C)cc1 (stereo unspecified)
- AC50 [1]: 25 µM (active)
- outcome [9]: inactive

Compound: CN(C)C(=S)SSC(=S)N(C)C
- AC50 [1]: 4.51 µM (active)
- outcome [6]: inactive
- AC50 [8]: 14.7 µM (active)
